The list is not random: actives were taken first. Their share in the collection is about 12%.
Sfp inh – qHTS Assay for Inhibitors of Bacillus subtilis Sfp phosphopantetheinyl transferase (PPTase); 4'-phosphopantetheinyl transferase ffp (Bacillus subtilis), Q9F4F7; Biochemical Sfp PPTase activity, qHTS; Potency, µM, usual class: inhibitors; 3.5% of 310,000 active;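 further: the enzyme is Sfp with the accession as filed and its product quenches rhodamine fluorescence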
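Fluorescence-quenching assay: 15 nM Sfp-PPTase preincubated 15 min at room temperature with compound, then 5 uM rhodamine-CoA and 12.5 uM BHQ-2-labelled YbbR peptide added. Fluorescence (ex 525/em 598 nm) read at start and after 30 min; difference gives rate.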
L3MBTL1 block – qHTS Assay for the Inhibitors of L3MBTL1. Lethal(3)malignant brain tumor-like protein 1 (Homo sapiens), Q9Y468. AlphaScreen L3MBTL1–H3K9me1 peptide binding. Potency, µM (highest dose often 57.1 µM), hits mostly inhibitors. 0.66% of 230,000 active. AID 485360, 2010; further: nearly all actives have a fitted effect of over 60% in size
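AlphaScreen proximity signal between nickel-chelate acceptor and streptavidin donor beads (final 10 ug/mL) reports binding of 50 nM L3MBTL1 to 75 nM biotin-H3 K9me1 peptide; complex incubated with compounds 30 min at room temperature; cefsulodin titration as control.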
G9a inh – qHTS Assay for Inhibitors of Histone Lysine Methyltransferase G9a; 8.8% of 350,000 active; Histone-lysine N-methyltransferase EHMT2 (Homo sapiens), Q96KQ7; AID 504332, 2011; Potency, µM (doses to about 102 µM), actives largely listed as inhibitors; G9a H3K9 monomethylation, AlphaScreen, 2 h; further: nearly all actives have a fitted effect of over 75% in size
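G9a (20 nM) preincubated 15 min RT with compounds, then 500 nM biotinylated H3K9 peptide and 20 uM SAM added; 2 h RT reaction. Monomethyl-H3K9 product detected by AlphaScreen with anti-H3K9me1 antibody, streptavidin donor and anti-rabbit IgG acceptor beads.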
JMJD2A Tudor – qHTS Assay for Inhibitors of JMJD2A-Tudor Domain. AID 504339, 2011. 4.4% of 390,000 active. Lysine-specific demethylase 4A (Homo sapiens), O75164. Potency, µM (doses to about 114 µM), most hits filed as inhibitors. AlphaScreen JMJD2A-Tudor / H3K4me3 peptide binding; further: nearly all actives have a fitted effect of over 50% in size
HP1b binding inh – HTS for Inhibitors of HP1-beta Chromodomain Interactions with Methylated Histone Tails | Chromobox protein homolog 1 (Homo sapiens), P83916 | AlphaScreen HP1-beta / biotin-H3K9me3 peptide binding | Potency, µM (top dose mostly 114 µM), actives largely listed as inhibitors | 0.56% of 390,000 active; further: nearly all actives have a fitted effect of over 70% in size
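HP1-beta protein (50 nM final) preincubated 30 min at room temperature with biotinylated H3(1-18)K9me3 peptide (50 nM) in PBS pH 7.4, 0.01% Tween-20, then compound added for 30 min. AlphaScreen streptavidin donor/nickel chelate acceptor beads (10 ug/mL final), 30 min dark, luminescence read.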
BAZ2B block – qHTS Assay for Inhibitors of BAZ2B; Bromodomain adjacent to zinc finger domain protein 2B (Homo sapiens), Q9UIF8; AlphaScreen BAZ2B-H3K14Ac peptide displacement; Potency, µM (doses to about 114 µM), hits mostly inhibitors; 4.4% of 360,000 active; further: nearly all actives have a fitted effect of over 60% in size
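AlphaScreen luminescence quantifies BAZ2B engagement of H3K14Ac peptide; the protein and biotinylated peptide are both at 50 nM final, buffer PBS pH 7.4 with 0.01% Tween-20, all steps at room temperature.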
Hits are given with their value; n = inactive; u = inconclusive; x = no result given; ! = a repeat was not active; [ ] = remark or other dose. The call rests on the fitted dose curve; in most records, active means well fitted curve in the direction sought with a large enough effect; inconclusive means small, poorly fitted or top-dose-only effect, or another doubt; inactive means no such curve, though single readings can be large; an effect the other way counts as inactive or inconclusive.

SMILES | Sfp inh | L3MBTL1 block | G9a inh | JMJD2A Tudor | HP1b binding inh | BAZ2B block
COc1ccc(N=c2cc(-c3ccc(O)cc3)oc3ccccc23)cc1 | n | n | u | 35.5µM | u | 44.7µM
O=C(O)C1CC(C(=O)O)SS1 (configuration not stated) | x | x | x | 31.6µM | n | x
CCCCCn1c(=O)[nH]c2cc(C(=O)N3CCN(c4cccc(C)c4)C(C)C3)ccc2c1=O (configuration not stated) | x | x | n | n | n | n
COc1ccc(CN2CCCC(CO)(Cc3cccc(Cl)c3)C2)cc1OC (configuration not stated) | n | n | n | n | n | n
CCOc1ccc(CCNC(=O)Cn2nnc(-c3ccccc3)n2)cc1OCC | x | x | n | n | n | n
Cc1cc(NS(=O)(=O)c2ccccc2)cc(Cl)c1O | 79µM | n | 2.2µM | 89µM | n | n
Nc1nc(CN2CCOCC2)cs1 | n | x | n[12.7 µM] | 22µM | n | n
CC/C(=C\c1ccc(N(C)C)cc1)c1ccncc1 | x | x | x | 22.4µM | u | x
CN(CC(=O)Nc1ccc(F)c(F)c1F)C(=O)CCc1nc2sc3c(c2c(=O)[nH]1)CCCC3 | x | u | 50.1µM | n | n | 50.1µM
Cc1ccc(-n2ncc(C(=O)NCCCN3CCc4ccccc4C3)c2C2CCN(C(=O)OC(C)(C)C)CC2)cc1C | x | x | n | u | n | n
CCCCn1c(=NC(=O)c2cc3ccccc3o2)c(C(=O)OCC)cc2c(=O)n3ccccc3nc21 | x | x | u | n | n | n
Cc1ccc(Oc2ccccc2/C=C2\SC(=O)N(C)C2=O)cc1 | n | n | n | n | n | n
O=C1C=C(Nc2ccc(O)cc2)C(=O)c2ccccc21 | n | n | x | u | n | 28µM
Cc1cc(/C=C2\C(=O)NN(c3ccccc3)C2=O)c(C)n1-c1ccccc1O | n | x | n | n | n | n
C=CCn1c(Cc2csc(N)n2)nnc1SCC(=O)OCC | n | x | n | 44.7µM | n | 28.2µM
CCOC(=O)c1c(-c2ccc(C)cc2)csc1NC(=O)/C(C#N)=C/c1ccc(O)c(OC)c1 | n | n | n | n | n | u
COc1ccc(-c2nc3cnc(Oc4ccccc4)nc3n(C3CC3)c2=O)cc1 | n | x | n[12.7 µM] | x | x | x
COc1ccccc1N1CCN(C(=O)c2sc3nc(-c4ccc(F)cc4)cn3c2C)CC1 | n | n | 28µM | n | n | u
O=C(CSc1ccc([N+](=O)[O-])cc1)Nc1cccc(S(=O)(=O)Nc2ccccc2F)c1 | 44.7µM | n | u | u | u | n
Cc1oc(-c2cc(F)ccc2F)nc1CN1CCN(c2ncnc3ccccc23)CC1 | 39.8µM | n | x | n | n | n
O=C(CSc1nc2ccccc2c(=O)n1-c1ccccc1)N1CCCC1 | n | x | 50µM | n | n | n
CCOc1ccc(N(Cc2cc3cc(C)ccc3[nH]c2=O)C(=O)c2cccc(Cl)c2)cc1 | x | x | n | n | n | n
CCCn1c(SCC(=O)Nc2nnc(C)s2)nnc1-c1ccoc1C | n | n | n[12.7 µM] | 50.1µM | n | n
COc1ccc(C2=NN(C)C(=NCc3ccccc3)SC2)cc1 | n | n | x | n | x | n
Cc1ccc([N+](=O)[O-])cc1S(=O)(=O)N1CCn2cccc2C1c1ccc(F)c(F)c1 (configuration not stated) | x | x | u | u | n | u
SMILES | Sfp inh | L3MBTL1 block | G9a inh | JMJD2A Tudor | HP1b binding inh | BAZ2B block
COc1cccc(-c2noc(COc3cccc(C)c3C)n2)c1 | x | x | n | n | n | n
CN1CCN(C2=Cc3ccccc3Sc3cc(F)c(Cl)cc32)CC1 | u | n | 17.8µM | 50.1µM | n | 35.5µM
Cc1cc(/C=C(/C#N)c2nc3ccccc3[nH]2)c(C)n1-c1cccc([N+](=O)[O-])c1 | n | x | 11µM | 89µM | n | u
CCN1C(=NCC(C)C)N[C@@H](c2cccc(F)c2)C(C(=O)OC)=C1C | n | n | 40µM! | u | n | u
CN1N=C(C(=O)N2CCc3c([nH]c4ccccc34)C2c2ccccc2Cl)CCC1=O (configuration not stated) | n | n | u | 31.6µM | n | n
CC[C@@H](C)[C@@H](O)[C@H](C)C(=O)[C@H](C)/C=C(\C)C[C@H](C)[C@@H]1OC(=O)[C@H]1CC | n | x | x | x | x | x
COc1ccc2c(c1)C1=NN(/C(C)=C/C(C)=O)C(c3ccc(F)cc3)C1CC2 (configuration not stated) | n | n | n | u | n | n
Cc1nc2ccc(S(=O)(=O)Nc3cccc(-c4nc5cccnc5s4)c3C)cc2s1 | n | n | 50µM | n | n | n
O=C(C1=C(O)C(=O)N(CCN2CCOCC2)C1c1ccco1)c1cc2ccccc2o1 (configuration not stated) | n | x | 32µM | n | n | u
COc1c([N+](=O)[O-])c(=O)n(-c2ccccc2)c2ccccc12 | 18µM | n | u | n | n | n
COc1ccc(CCNC(=O)CCCc2nnc3n(C)c(=O)c4sccc4n23)cc1OC | n | x | 22µM | n | n | u
COc1ccccc1NC(=O)CSC1=Nc2ccccc2C2=NC(CC(=O)NCc3ccco3)C(=O)N12 (configuration not stated) | x | x | n | n | n | n
COc1ccccc1CNC(=O)Cn1c(=O)nc(-c2ccccc2F)c2cc(Cl)ccc21 | x | x | n[12.7 µM] | n | n | n
COCCCNC(=O)CCc1c(C)nc2cc(-c3ccc(Cl)cc3)nn2c1C | x | x | n | n | n | n
O=C(N/N=C/c1c(O)ccc2ccccc12)c1cccnc1 | n | x | n | 50µM | n | n
NNc1nc2ccccc2c(=O)n1Cc1ccccc1 | 20µM | x | x | u | n | n
COc1cccc(C2C=C(c3cccs3)Nc3ncnn32)c1OC (configuration not stated) | 50.1µM | u | x | n | n | u
COc1ccc(C(=O)Nc2nc3n(n2)C(c2ccc(F)cc2)C=C(c2ccc(Cl)cc2)N3)cc1 (configuration not stated) | x | x | n | n | n | u
COc1cccc(Nc2nnc(-c3cc4ccc(O)cc4oc3=O)s2)c1 | x | x | n | n | n | n
CCC(=O)Nc1ccccc1-c1nc2ccccc2n(C(C)C(=O)Nc2cccc(Cl)c2C)c1=O (configuration not stated) | x | x | u | n | n | u
CC(O)C(=O)O (configuration not stated) | n | x | n | x | x | x
CC(C)C/C=C1\CCc2c([nH]c3ccccc23)C1=O | n | n | n | n | n | n
Cc1c2cnn(CC(=O)N3CCN(c4ccc(F)cc4)CC3)c(=O)c2c(C)n1Cc1ccc(F)cc1 | x | x | n | u | n | n
COc1ccc(CNC(=O)[C@H]2C[C@@H]2[C@H](NP(=O)(c2ccccc2)c2ccccc2)c2ccccc2)cc1OC | n | x | x | x | x | x
C/C(=N\Nc1ccc(F)cc1F)c1ccc(Br)s1 | n | n | 8.91µM | n | u | n
COC(=O)c1ccc(C(=O)NCCCCO)cc1 | n | n | n | n | n | n
O=c1ccc2c(OCCCCOc3ccccc3)c3ccoc3cc2o1 | n | x | x | x | x | x
